Hits are enriched below; roughly 8.1% of the tested compounds scored in any of these assays.
Gal4-VP16 FLuc: inhibits Gal4-VP16 luciferase reporter, ROR gamma counter-screen. 310,000 tested, 3.5% active. Potency, µM (highest dose often 53.6 µM), for inactives: top-dose activity, negative = inhibition, actives largely listed as inhibitors. Drosophila S2 Gal4-VP16 UAS-luciferase, luminescence, 20 h;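 note: Gal4-VP16 expression switched on by copper sulfate through the metallothionein promoter; % is set by controls: 0 for no effect and ±100 for the full control effect; nearly all actives have a fitted effect of over 50% in size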
PINK1 expr mod: changes PINK1 expression | Potency, µM (doses to about 76.6 µM), for the others: at the top dose activation (PINK1 increase), actives largely listed as activators | PINK1 immunofluorescence, high-content cytometry, 24 h | 410,000 tested, 0.2% active | AID 624263; active = well fitted activation curve with a large enough effect; inconclusive = small, poorly fitted or top-dose-only effect; cell line not stated here; note: % of control where 0% means no effect; nearly all actives have a fitted effect of over 65% in size
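Measures PINK1 amount and localization on or inside mitochondria by immunofluorescence. Stable cells get compounds at 5 concentrations for 24 hours before fixation and staining; CCCP controls included.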
RORg inh: ROR gamma (mouse) transcription inhibition; P51450; Drosophila S2 Gal4-RORgamma UAS-luciferase reporter, 20 h; Potency, µM (top dose mostly 53.6 µM), for the others: top-dose activity change, negative = inhibition, hits mostly inhibitors; 310,000 tested, 5.4% active; note: % is set by controls: 0 for no effect and ±100 for the full control effect; nearly all actives have a fitted effect of over 60% in size
Target sequence (P51450 whole entry, looked up, the tested form may be a part): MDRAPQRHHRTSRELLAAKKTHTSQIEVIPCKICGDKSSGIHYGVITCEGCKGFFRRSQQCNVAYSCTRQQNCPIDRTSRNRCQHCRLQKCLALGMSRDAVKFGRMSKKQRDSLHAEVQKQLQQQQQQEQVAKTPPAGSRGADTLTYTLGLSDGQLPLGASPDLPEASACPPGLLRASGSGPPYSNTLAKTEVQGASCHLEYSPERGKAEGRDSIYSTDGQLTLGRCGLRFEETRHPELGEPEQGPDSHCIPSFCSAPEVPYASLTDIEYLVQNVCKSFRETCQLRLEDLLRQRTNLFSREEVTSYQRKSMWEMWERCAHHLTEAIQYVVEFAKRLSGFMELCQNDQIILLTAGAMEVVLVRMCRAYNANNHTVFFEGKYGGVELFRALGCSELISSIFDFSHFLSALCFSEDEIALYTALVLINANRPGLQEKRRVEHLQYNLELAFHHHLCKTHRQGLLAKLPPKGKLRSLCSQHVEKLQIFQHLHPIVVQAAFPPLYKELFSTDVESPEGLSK
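ROR gamma transcriptional activity was tracked as Gal4-UAS luciferase output in stably transfected Drosophila Schneider cells, with compound added 1 hr before 700 uM copper sulfate induction and a 20 hr ambient-temperature incubation.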
Epigenetic reg: epigenetic control regulation, reporter derepression; Potency, µM (top dose mostly 53.9 µM), for the others: top-dose GFP activation, most hits filed as activators; AID 1865; murine LDR cells, GFP reporter derepression, 30 h; 280,000 tested, 0.2% active; note: % of control where 0% means no effect; nearly all actives have a fitted effect of over 60% in size
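GFP-positive cell count by laser-scanning cytometry (objects 20–120 um) after 30 h, 37 C compound exposure of murine LDR cells; reporter is CMV-GFP integrated at a silenced locus, inducible by HDAC or DNMT inhibitors.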
ClpP mod: qHTS Assay for Activators of ClpP | ATP-dependent Clp protease proteolytic subunit (Bacillus subtilis (strain 168)), P80244 | purified B. subtilis ClpP, FRET peptide cleavage, 20 min | Potency, µM (top dose mostly 57.5 µM), for inactives: at the top dose activity change, negative = active | 340,000 tested, 1.9% active; active = well fitted falling curve with a large enough effect; inconclusive = small, poorly fitted or top-dose-only effect; inactive = no such curve, though single readings can be large or run the other way; note: the source files actives as falling curves though it sought activators and does not explain the sign; nearly all actives have a fitted effect of over 65% in size
Target sequence (P80244 whole entry, looked up): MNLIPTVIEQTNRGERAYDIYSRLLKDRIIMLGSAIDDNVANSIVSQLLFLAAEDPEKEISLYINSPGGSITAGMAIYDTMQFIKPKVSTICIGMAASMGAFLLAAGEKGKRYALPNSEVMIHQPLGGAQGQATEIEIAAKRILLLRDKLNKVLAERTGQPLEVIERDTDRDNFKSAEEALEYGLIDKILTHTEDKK
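ClpP 10 microg/mL final, pH 8 Tris/KCl buffer with BSA, glycerol, Tween-20; compound pinned in; FRET-FV substrate; RT 20 min; Ex320/Em430; ΔFRET vs ADEP 5.8 microM, DMSO, no enzyme.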
Sfp inh: inhibitors of Bacillus subtilis Sfp phosphopantetheinyl transferase | Potency, µM, for inactives: largest response in the series, negative = inhibition, actives largely listed as inhibitors | 310,000 tested, 3.5% active | Biochemical Sfp PPTase activity, qHTS | Q9F4F7;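 note: the enzyme is Sfp with the accession as filed and its product quenches rhodamine fluorescence; 0% = enzyme reaction without inhibitor and -100% = no enzyme wells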
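Sfp 15 nM + cpd, 15 min RT; start w/ rhodamine-CoA 5 uM, BHQ-2-YbbR 12.5 uM (final); 50 mM Hepes pH 7.6, 10 mM MgCl2, 0.01% NP-40, 0.01% BSA; read 525/598 nm at 0 and 30 min.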
Starred values were filed as active, the others as inactive; ? = inconclusive; / = no result shown; [ ] = remark or other dose. Unless noted, calls come from the whole dose curve; as a rule, active = well fitted curve in the direction sought with a large enough effect; inconclusive = small, poorly fitted or top-dose-only effect, or another doubt; inactive = no such curve, though single readings can be large; an effect the other way counts as inactive or inconclusive. Potency is the fitted concentration of half-maximal effect.

SMILES	Gal4-VP16 FLuc	PINK1 expr mod	RORg inh	Epigenetic reg	ClpP mod	Sfp inh
COc1ccc2c(c1)CC/C(=C\c1ccc(OC)c(Cn3cccn3)c1)C2=O	1.7%	-3.3%	2.5%	-5.3%	-5.4%	44.7µM*
O=C1c2oc3ccccc3c(=O)c2C(c2cccc(O)c2)N1Cc1ccc(F)cc1 (stereo not drawn)	/	2.4%	/	-1.0%	-1.2%	/
O=C(CSc1ccc(-c2cccnc2)nn1)Nc1ccccc1F	1.6%	1.4%	-12.5%	/	-4.4%	-6.3%
CCOC(=O)C1=C(O)c2ccccc2C(=O)/C1=C\c1ccc(CC)cc1	-1.0%[0.365 µM]	16.3%[38.3 µM]	4.47µM*	?	3.4%	2µM*
CC(C)CNC(=S)NC1CC2CCCC(C1)N2Cc1ccco1 (stereo not drawn)	0.0%	/	-9.1%	-1.2%	-1.2%	12.7%
O=C(Nc1nnc(-c2ccccn2)o1)c1ccc(Br)cc1	0.631µM*	-0.4%	0.631µM*	-1.0%	0.4%	25.2%
O=C(OCn1ncc(Br)c(Br)c1=O)c1c(F)cccc1F	4.47µM*	/	3.55µM*	1.0%	/	-11.3%
O=c1ccc(/C=C/c2ccccc2)nn1Cc1ccccc1	15.4%	4.6%	18.1%	-3.3%	28.2µM*	3.0%
CSc1nc2ccc3nc(NC(=O)C4COc5ccccc5O4)sc3c2s1 (stereo not drawn)	-19.0%	-1.3%	10µM*	-0.8%	?	-9.1%
Cc1cccc(NC(=S)NC2CC3CCC(C2)N3Cc2ccco2)c1 (stereo not drawn)	-3.7%	/	-39.1%	0.0%	0.1%	6.4%
CCN1CCN(c2ccc(S(=O)(=O)N3CCCCC3)cc2NC(=O)COc2ccc(Cl)c(C)c2)CC1	-26.8%	12.6%	0.1µM*	/	-7.4%	?
COC(=O)c1c(C)oc2ccc(N(C(=O)c3ccncc3)S(=O)(=O)c3ccc(C)cc3)cc12	7.08µM*	0.9%	-39.4%	1.0%	0.8%	4.0%
CCc1nnc2c(N3CCN(c4cccc(C)c4)C(C)C3)nc3ccccc3n12 (stereo not drawn)	/	1.5%	/	-6.0%	-25.8%	/
COc1ccc(C(=O)/C=C/C(=O)N(CC(=O)NC2CCCCC2)Cc2ccc(F)cc2)c(O)c1	7.08µM*	-1.0%	-11.9%	5.8%	/	8.91µM*
O=C(Nc1ccc(Cl)cc1)c1ccc(CN2CCc3ccccc3C2)cc1	?	7.5%	?	/	0.8%	10.5%
COc1cc(C2c3[nH]c4ccccc4c3CC3C(=O)N4C(Cc5c([nH]c6ccccc56)C4c4cc(OC)c(OC)c(OC)c4)C(=O)N32)cc(OC)c1OC (stereo not drawn)	?	/	-29.5%[10 µM]	1.1%[10.1 µM]	/	-0.6%
CC(=O)OC[C@@H]1O[C@H](C/C=N\OC[C@@H](C)[C@H](OCc2ccccc2)C(C)C)C=C[C@@H]1OC(C)=O	-2.0%[10 µM]	/	-6.4%[10 µM]	0.0%[10.1 µM]	/	-2.2%
Cc1ccc(CNC(=O)c2cc(=O)c3cc(C)c(C)cc3o2)cc1	/	1.7%	/	-0.8%	-0.4%	/
Cn1c(=O)c2c(nc(SCC(=O)Nc3ccc(F)cc3)n2Cc2ccccc2F)n(C)c1=O	/	0.5%	/	-1.1%	-1.7%	/
COc1cccc(C(C[N+](=O)[O-])c2c(C)[nH]n(-c3ccccc3)c2=O)c1 (stereo not drawn)	7.94µM*	1.1%	?	/	/	28.2µM*
O=C(Cc1ccccc1)Nc1ccc(NC(=S)NC(=O)c2ccccc2)cc1	-18.5%	8.8%	-36.4%	/	1.9%	-2.5%
COC(=O)C1=C(N)c2ccccc2C1(C#N)c1ccccc1 (stereo not drawn)	15.8µM*	1.2%	10.7%	-7.2%	?	-9.4%
COc1ccc(CNc2nc(-c3ccc(N(C)C)cc3)nc3ccccc23)c(OC)c1	5.01µM*	6.0%	5.01µM*	/	/	17.8µM*
Cn1c(=O)c2[nH]c(N/N=C(/C#N)C(N)=O)nc2n(C)c1=O	-5.3%	0.8%	-26.3%	-0.3%	/	56.2µM*
Cc1cc(C)n(CCN(C)Cc2nc(Cc3ccccc3F)no2)n1	?	0.5%	11.2µM*	-0.1%	/	20.1%
SMILES	Gal4-VP16 FLuc	PINK1 expr mod	RORg inh	Epigenetic reg	ClpP mod	Sfp inh
Nc1c(C(=O)Nc2ccc(S(=O)(=O)N3CCCC3)cc2)sc2nc3ccc(OC(F)(F)F)cc3cc12	10µM*	?	15.8µM*	7.94µM*	?	0.4%
Cc1ccc(C)c(S(=O)(=O)Nc2ccccc2C(=O)Nc2ccc(S(=O)(=O)Nc3ncccn3)cc2)c1	-5.8%	3.0%	2.5%	0.0%	25.1µM*	-11.6%
COc1ccc(C(=O)/C=C/C(=O)N(CC(=O)NCCC(C)C)Cc2cccs2)c(O)c1	?	-2.5%	?	1.4%	-1.4%	3.55µM*
COc1ccc(C2CC(c3ccccc3)=NN2c2ccc(S(N)(=O)=O)cc2)cc1OC (stereo not drawn)	-3.6%	-2.2%	7.9%	-0.2%	/	89.1µM*
CCCOc1ccc(CC2C(=O)Nc3ccc(Br)cc32)cc1 (stereo not drawn)	/	14.7%	/	-1.6%	-0.3%	/
C/C(=N\NC(=O)c1ccccc1)c1ccccc1Br	6.31µM*	0.3%	3.55µM*	-1.3%	/	9.7%
COCC(=O)N(Cc1cc2cc(OC)ccc2[nH]c1=O)c1ccccc1OC	0.7%	1.7%	15.6%	-1.6%	28.2µM*	0.1%
O=C(O)c1cc(NC(=O)c2ccc(Cl)c([N+](=O)[O-])c2)cc(C(=O)O)c1	1.4%	2.5%	6.3%	0.0%	/	2.0%
O=C(NC(=S)Nc1ccccc1Cl)C1CC1	11.2µM*	1.1%	?	/	-1.0%	5.7%
CN(C)c1ccc(/C=C2\C=Cc3ccccc32)cc1Cl	/	0.9%	/	/	-0.8%	/
O=[N+]([O-])c1ccc2cc[nH]c2c1	/	1.7%	/	/	17.8µM*	/
CCCCCCCCCC[n+]1ccc(/C=C/c2c(C)[nH]c3ccccc23)c2ccccc21	/	/	/	/	1.1%	/
CC(=O)N[C@@H](Cc1c[nH]c2ccccc12)C(=O)O	3.1%	/	-21.2%	7.7%	/	10.3%
CC1Cc2ccccc2N1C(=O)COc1nc2ccccc2nc1N1CCOCC1 (stereo not drawn)	-12.3%	2.4%	-4.1%	-0.8%	28.2µM*	1.8%
CCS(=O)(=O)c1ncc(N(Cc2ccccc2)Cc2ccco2)c(C(=O)Nc2ccc(C)c(C)c2)n1	/	-1.3%	/	-3.2%	-5.4%	/
CCOc1ccc(-c2n[nH]c(=S)n2Cc2ccccc2)cc1	5.62µM*	1.2%	6.31µM*	/	-19.0%	3.2%
C=Cc1ccc(Cn2ccn(-c3ccc(F)c(F)c3)c(=O)c2=O)cc1	/	2.5%	/	2.8%	4.1%	/
COc1ccc(NC(=O)c2cc(C(C)C)on2)c(OC)c1	7.08µM*	2.7%	?	0.0%	2.1%	-17.9%
Cc1cccc(C)c1OCC(=O)N(Cc1ccccc1F)C1CCS(=O)(=O)C1 (stereo not drawn)	/	-0.6%	/	-1.9%	-1.3%	/
CC(C)(C)c1ccc(-c2n[nH]c(=S)n2CC2CCCO2)cc1 (stereo not drawn)	10µM*	4.3%	2.82µM*	-1.8%	/	-27.4%
COc1ccc(S(=O)(=O)Nc2cc3c(cc2N2CCOCC2)n(C)c(=O)n3C)cc1	/	1.6%	/	10.7%	0.2%	/
CN1CCN(C(=S)c2ccc(N(C)C)cc2)CC1	-10.6%	0.7%[38.3 µM]	-0.2%	-8.9%	-4.9%	-4.7%
